The source made the active and inactive calls.

The nature of assay [1]: A549 cell viability effects, profiling panel, calcein-AM fluorescence, 48 h, basal (AID 1162). The following applies: higher = more signal.
Assay [2] in a line: adipocyte viability effects, profiling panel, cell-based, 3T3-L1 adipocytes, calcein-AM fluorescence, 48 h, basal (AID 1163). Conditions: 3T3-L1 adipocytes viability, higher = more signal.
A short description of assay [3]: HepG2 cell viability effects, profiling panel, calcein-AM fluorescence, 48 h, basal (AID 1164). Conditions: higher = more signal.
The nature of assay [4]: MM1S cell viability effects, profiling panel, calcein-AM fluorescence, 48 h, basal (AID 1165).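 Note: viability of MM1S multiple myeloma cells under basal unstimulated conditions.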 The following applies: higher = more signal.
Assay [5] can be described thus: basal RPMI8226 viability, no added stimulus, profiling panel, cell-based, calcein-AM fluorescence, 48 h, PK04 Diversity Set (AID 1166).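 Note: cells grown under basal conditions without added stimulus.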 The following applies: RPMI8226 myeloma viability, higher = more signal.
A short description of assay [6]: basal HepG2 mitochondrial membrane potential changes, profiling panel, cell-based, JC-1 fluorescence, 24 h, 100 nL compound (AID 1167). Conditions: higher = more signal.
A short description of assay [7]: basal 3T3-L1 adipocyte mitochondrial potential changes, profiling panel, cell-based, JC-1 fluorescence, 3T3-L1 adipocytes, 24 h, 100 nL compound (AID 1168). The following applies: JC-1 mitochondrial fluorescence, higher = more signal, called active from +8 up or from −8 down.
Assay [8] in a line: basal RPMI8226 mitochondrial membrane potential changes, profiling panel, cell-based, JC-1 fluorescence, 24 h, 100 nL compound (AID 1169). The following applies: RPMI8226 myeloma, JC-1 mitochondrial potential fluorescence, higher = more signal.
Assay [9] can be described thus: basal MM1S mitochondrial membrane potential changes, profiling panel, cell-based, JC-1 fluorescence, 24 h, 100 nL compound (AID 1170). The following applies: higher = more signal.
A short description of assay [10]: A549 lung cancer cell viability effects, profiling panel, resazurin fluorescence, 24 h, PK04 Diversity Set (AID 1171). The following applies: higher = more signal, called active from +8 up or from −8 down.
Note: test concentration not given here.

Take `O=C1C[C@]2(c3ccc([N+](=O)[O-])cc3)C(=O)N(C3CC3)c3cc(CO)ccc3[C@H]2N1C1CCCCC1`: the z-score in assay [1] was -0.164; in assay [2], -0.898; in assay [3], 0.214; in [4], -0.464; in assay [5] it was 0.474; in assay [6] it was -1.07. Further, the z-score in assay [7] is -0.185 (inactive); in assay [8], -0.691; in assay [9], -0.993; in assay [10], -0.332 (inactive).
Turning to `COCCCNC(=O)[C@@]1(CCS(=O)(=O)c2ccccc2)COC(c2ccc(OCCCO)cc2)=N1`, the z-score was -0.222 in assay [1]; 1.11 in assay [2]; -0.771 in [3]; -0.181 in assay [4]; -0.49 in assay [5]; -0.903 in assay [6]. Besides, the z-score in assay [7] is -0.736 (inactive); in assay [8], -0.249; in assay [9], -0.0725; in [10], -0.468 (inactive).
`[N-]=[N+]=Nc1ccccc1C[C@]1(C(=O)N2CCOCC2)N=C(c2ccc(OCCCO)cc2)O[C@H]1c1ccccc1N=[N+]=[N-]`: the z-score in assay [1] is 0.961; in [2], 0.744; in assay [3] it was -0.621; in [4] it was -1.77; in assay [5], -2.98; in [6], 1.81. Moreover, the z-score in assay [7] is -0.0199 (inactive); in assay [8], -1.01; in assay [9] it was -2.03; in [10], -2.16 (inactive).
For `O=C1OCCC=C[C@H]2OC34C=CCN(c5ccc6ccccc6c5)C(=O)[C@H]3N(CCO)C(=O)[C@@H]4C12` (stereo not given in full), the z-score in assay [1] was 0.327; in assay [2] it was -0.423; in [3] it was 0.0955; in assay [4] it was 0.508; in [5], 0.037; in assay [6], -0.409. Moreover, the z-score in [7] was -0.502 (inactive); in assay [8], 0.122; in assay [9], 0.611; in [10], -0.751 (inactive).
Take `COc1ccc(C(O)C2C=CC3C(=O)N(c4ccccc4)C(=O)C3N2Nc2ccc(C#N)cc2)cc1OCc1ccccc1` (stereo not given): the z-score in [1] is 0.233; in assay [2], -0.735; in assay [3], 0.753; in assay [4] it was 0.333; in assay [5], -0.692; in assay [6], -0.974. Further, the z-score in [7] is -1.14 (inactive); in [8] it was -0.137; in assay [9], -0.222; in assay [10] it was 0.141 (inactive).
Take `C[C@@H]1ON(c2ccccc2)[C@H](c2ccccc2)[C@H]1C(=O)O`: the z-score in [1] was -0.0985; in assay [2] it was 0.375; in assay [3], -0.374; in [4], -0.655; in assay [5] it was 0.0402; in assay [6], -0.246. Moreover, the z-score is -0.212 (inactive) in [7], -0.0601 in assay [8], -0.599 in [9] and -0.236 (inactive) in [10].
`COC(=O)[C@@]1(Cc2ccc(F)cc2)[C@H]2c3cc(C(=O)N4CCCC4)n(Cc4cc(F)cc5c4OCOC5)c3C[C@H]2CN1C(=O)c1ccccc1`: the z-score in assay [1] is -1.14; in assay [2], 0.364; in [3], -1.02; in [4] it was -1.54; in assay [5] it was -1.55; in assay [6], 3.05. Besides, the z-score in [7] is -0.484 (inactive); in assay [8], -0.512; in assay [9], -0.744; in assay [10], -1.02 (inactive).
With `NC(=O)N1C(=O)C2C(C1=O)C1C=C(CCCO)C2C(c2ccc(CN3CCCC3)cc2)N1Cc1cc2c(cc1Br)OCO2` (stereo not given), the z-score in assay [1] was -1.05; in assay [2] it was 0.201; in [3] it was -0.623; in assay [4] it was -0.0321; in [5] it was 0.124; in assay [6], -0.595. Besides, the z-score is -0.472 (inactive) in assay [7], 0.159 in assay [8], 0.322 in assay [9] and -0.855 (inactive) in [10].
As to `CC1CC/C=C\[C@H]2OC34C=CCN(CCN5CCOCC5)C(=O)[C@H]3N(CCCO)C(=O)[C@@H]4C2C(=O)O1` (stereo not given in full), the z-score was -0.451 in assay [1]; 0.483 in assay [2]; -0.723 in [3]; 1.22 in [4]; 0.42 in [5]; -0.734 in [6]. Moreover, the z-score in assay [7] is -0.711 (inactive); in [8], 0.741; in [9], 0.649; in assay [10], -0.467 (inactive).
Regarding `CN1C(=O)[C@@H]2[C@@H](CC(COc3ccccc3)=C3[C@@H](CCc4ccccc4)OB(O)C[C@@H]32)C1=O`, the z-score was 0.231 in assay [1]; -0.477 in assay [2]; -1.14 in assay [3]; -2.31 in assay [4]; -0.802 in assay [5]; -1.62 in assay [6]. The z-score in assay [7] is -0.0562 (inactive); in [8] it was 0.122; in assay [9], -0.904; in [10], -0.453 (inactive).
Turning to `O=C1O[C@@H](c2ccccc2)[C@@H](c2ccccc2)N2[C@@H](c3ccc(OCCO)cc3)[C@]3(C(=O)Nc4ccc(C#CC5(O)CCCCCC5)cc43)[C@@H](C(=O)O)[C@H]12`, the z-score is 0.942 in assay [1]; 0.297 in assay [2]; 1.36 in [3]; 0.213 in [4]; 0.342 in [5]; -0.969 in [6]. Also, the z-score was -0.448 (inactive) in assay [7], -0.169 in assay [8], 0.0439 in assay [9] and 1.12 (inactive) in assay [10].
`COC(=O)[C@@]1(Cc2ccc(OC)cc2)[C@H]2c3cc(C(=O)N4CCCC4)n(Cc4ccc(Cl)c(C(F)(F)F)c4)c3C[C@H]2CN1C(=O)c1ccccc1`: the z-score in assay [1] is -0.305; in assay [2], 0.134; in assay [3], 0.931; in [4], -0.963; in [5] it was -0.741; in assay [6], 2.07. Also, the z-score in assay [7] was 0.15 (inactive); in [8], -0.671; in assay [9], -1.63; in [10] it was -0.134 (inactive).
Take `CC(C)C(=C=CC[C@H](O)c1ccccc1OCCO)C[C@H](O)c1cc(Cl)cc(Cl)c1O`: the z-score is 0.884 in assay [1]; 0.271 in assay [2]; 0.601 in [3]; -3.42 in assay [4]; -3.2 in assay [5]; -1.1 in assay [6]. Further, the z-score is 0.427 (inactive) in [7], -0.788 in assay [8], -1.07 in assay [9] and -0.0216 (inactive) in assay [10].
`CN(C)CCCCNC(=O)[C@H]1C[C@H]2C(=O)NCC(=O)N2[C@H]1c1ccc(O)cc1`: the z-score was -0.685 in assay [1]; 0.364 in assay [2]; -0.239 in assay [3]; 0.34 in assay [4]; -0.0681 in [5]; -0.253 in [6]. In addition, the z-score is -0.324 (inactive) in assay [7], 0.347 in assay [8], -0.371 in assay [9] and 1.05 (inactive) in assay [10].
